# The whole screen tested about 310,000 compounds, of which about 14,000 (4.5%) showed an effect of 50% or more. Effects have a minus sign here. Shown is part of a subset that was picked to be rich in strong results.
# Biological target: human ether-à-go-go-related gene (hERG) potassium channel (human, UniProt Q12809)
# Test: primary screen, population patch clamp on CHO cells stably expressing hERG; higher = less effect of the substance
# 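Further: peak tail current of the secondary pulse compared with the same well before compound.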
# Chain of human ether-à-go-go-related gene (hERG) potassium channel (Q12809 whole entry, looked up): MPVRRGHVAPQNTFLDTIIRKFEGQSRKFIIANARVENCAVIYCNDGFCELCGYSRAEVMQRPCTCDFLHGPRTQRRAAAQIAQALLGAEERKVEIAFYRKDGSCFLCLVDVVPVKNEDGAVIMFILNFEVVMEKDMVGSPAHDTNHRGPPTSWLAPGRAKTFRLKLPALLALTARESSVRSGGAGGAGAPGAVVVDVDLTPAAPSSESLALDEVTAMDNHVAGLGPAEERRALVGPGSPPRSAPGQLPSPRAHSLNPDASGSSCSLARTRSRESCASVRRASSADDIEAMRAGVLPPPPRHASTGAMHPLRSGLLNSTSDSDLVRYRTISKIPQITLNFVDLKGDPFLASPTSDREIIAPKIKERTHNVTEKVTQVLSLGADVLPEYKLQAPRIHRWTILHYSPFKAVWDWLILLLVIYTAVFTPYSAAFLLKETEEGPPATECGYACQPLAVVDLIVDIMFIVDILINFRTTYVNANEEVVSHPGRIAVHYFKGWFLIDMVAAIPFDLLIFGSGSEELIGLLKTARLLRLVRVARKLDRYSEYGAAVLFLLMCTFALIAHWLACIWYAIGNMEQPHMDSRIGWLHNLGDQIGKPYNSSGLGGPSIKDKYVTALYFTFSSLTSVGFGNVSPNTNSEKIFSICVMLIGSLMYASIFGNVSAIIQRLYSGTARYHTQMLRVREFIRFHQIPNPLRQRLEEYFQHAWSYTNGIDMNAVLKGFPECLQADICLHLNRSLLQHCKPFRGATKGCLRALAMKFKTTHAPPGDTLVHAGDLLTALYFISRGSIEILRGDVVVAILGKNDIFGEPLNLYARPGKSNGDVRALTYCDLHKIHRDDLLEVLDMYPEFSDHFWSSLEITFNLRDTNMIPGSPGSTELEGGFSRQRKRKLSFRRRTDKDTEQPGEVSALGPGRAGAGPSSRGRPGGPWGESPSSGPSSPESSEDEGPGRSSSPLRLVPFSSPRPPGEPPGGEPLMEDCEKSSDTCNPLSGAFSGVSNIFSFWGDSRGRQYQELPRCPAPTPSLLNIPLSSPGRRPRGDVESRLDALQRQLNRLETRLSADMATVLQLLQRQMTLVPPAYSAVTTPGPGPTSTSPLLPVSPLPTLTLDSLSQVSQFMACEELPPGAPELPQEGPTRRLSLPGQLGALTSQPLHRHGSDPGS
row,SMILES,"hERG current change (%, negative = inhibition) at 10uM [%]"
1,O=C(CCCCn1c(=O)c2ccccc2n(Cc2ccccc2)c1=O)NC1CCN(Cc2ccccc2)CC1,-67.9
2,Cn1cc(CN2CCC(n3nccc3NC(=O)CCCc3ccccc3)CC2)cn1,5.95
3,O=S(=O)(Nc1ccc(Cc2ccncc2)cc1)c1ccc(Cl)c(Cl)c1,-53.4
4,CCOc1cc(-c2cn(S(=O)(=O)c3cccc4nsnc34)nc2N)cc(OCC)c1OCC,0.719
5,CCN(CC)CCCn1c(SCC(=O)Nc2cccc(F)c2)nnc1-c1ccoc1C,-68.2
6,O=C1CC(N2CCN(C(c3ccccc3)c3ccccc3)CC2)C(=O)N1 (stereo not drawn),-0.687
7,COc1cc2c(cc1OC)C(C(=O)NCc1cccnc1)C(c1cccnc1)N(C)C2=O (stereo not drawn),9.05
8,COc1ccc(OC)c(C(O)c2coc3ccc(O)c(CN4CCOCC4)c23)c1 (stereo not drawn),-11.4
9,CCCCCn1c(CN2CCN(Cc3ccccc3)CC2)nc2c1c(=O)n(C)c(=O)n2C,-68
10,Cn1cnc2cc(NC(=O)c3ccc(Cl)cc3)ccc21,-18.9
11,O=C(c1cc(COc2ccc(F)cc2Cl)on1)N1CC[C@@H]2CCCC[C@H]2C1,12.6
12,OC1CCN(C(=S)NCCc2ccccc2)CC1,-0.627
13,CCCC1(c2ccccc2)NC(=O)N(CC(=O)c2[nH]c(C)c(C(=O)OCC)c2C)C1=O (stereo not drawn),12.5
14,COc1ccc(S(=O)(=O)NCc2cccnc2)cc1NC(=O)c1ccc(Cl)cc1,-52.2
15,CCCn1c(=S)[nH]c2cc(C(=O)NCC3CCCO3)ccc2c1=O (stereo not drawn),3.73
16,Fc1ccc(-[n+]2nc(Nc3ccccc3)sc2-c2c(Cl)cccc2Cl)cc1.[Cl-],-64
17,O=C1CC2(CCN(S(=O)(=O)c3ccccc3F)CC2)Oc2ccccc21,-84.6
18,O=C(COC(=O)c1c[nH]c(=O)[nH]c1=O)NCc1ccccc1,-12.2
19,COc1ccc(CNC(=O)C2CCN(C(=O)Cc3ccccc3)CC2)cc1,-13.5
20,Cc1ccc(NC(=S)Nc2nc(CC(=O)Nc3ccccc3)cs2)cc1,13
21,CN(Cc1ccccc1)c1ccc(N2C(=O)CCCC2=O)cc1[N+](=O)[O-],6.5

row,SMILES,"hERG current change (%, negative = inhibition) at 10uM [%]"
1,COc1cccc(/C=C/C(=O)OCC(=O)Nc2ccc(Cl)cn2)c1,28.1
2,CCN1CCN(c2ncnc3sc(C)c(-c4ccccc4)c23)CC1,-57.1
3,Cc1ccc(S(=O)(=O)N2CCOCC2)cc1C(=O)N(Cc1nnc(-c2ccccc2Cl)o1)C1CC1,-33.9
4,Cc1ccc(N2C(=O)C3C4CC(=O)C(c5ccccc54)C3C2=O)cc1 (stereo not drawn),2.69
5,O=S(=O)(Nc1ccc(N2CCOCC2)cc1)c1ccc(F)cc1,4.3
6,COc1ccc(-n2c(-c3ccc(Cl)cc3)c[n+]3c2CCCCC3)cc1.[Br-],-29.8
7,O=C(NC1CCN(Cc2ccccc2)CC1)c1ccc(CS(=O)c2ccc(F)cc2)o1 (stereo not drawn),-22.4
8,Cc1ccc(C(=O)CCC(=O)Nc2ccccc2C)cc1C,15
9,CC1CCN(C2=NN3C(=N)/C(=C\c4ccc(OC(=O)c5ccco5)cc4)C(=O)N=C3S2)CC1,12.6
10,O=C1c2cccc3cc([N+](=O)[O-])cc(c23)C(=O)N1CC1CCCO1 (stereo not drawn),-8.56
11,COc1ccc(N(Cc2cc3cc(OC)ccc3[nH]c2=O)S(=O)(=O)c2ccc(NC(C)=O)cc2)cc1,5.64
12,O=C(Nc1ccccn1)c1ccc2c(=O)n3c(nc2c1)CCCCC3,-47.2
13,CC1CCN(C(=O)C(C)OC(=O)CSc2ccc([N+](=O)[O-])cc2)CC1 (stereo not drawn),-50.1
14,COc1ccccc1/C=C(/C#N)C(=O)O,18.5
15,Cc1ccccc1N1C(=O)C2ON(c3ccccc3)C(c3ccco3)C2C1=O (stereo not drawn),16.8
16,O=C1C2CCCCN2C(=O)N1CCCN1CCN(c2ccc(F)cc2)CC1 (stereo not drawn),-34.8
17,COCCn1c(COc2ccc(C)cc2)nc2ccccc21,-11.9
18,CCCS(=O)(=O)c1c(S(=O)(=O)CCC)c2cc(-c3ccncc3)ccn2c1C(=O)OC,-50.2
19,O=C(CCN1C(=O)COc2ccccc21)NCCN1CCN(c2ccccc2F)CC1,-33.5
20,O=C1N=C(c2ccccc2)S/C1=C\c1cccs1,5.19
21,Cc1cccc(CN(C(=S)Nc2c(C)cccc2C)c2cccnc2)c1,-9.13
